Screening data from PubChem BioAssay.
Only some compounds are listed: those with a hit (about 2.5% of all), similar ones and a draw of the others.
AF4-AF9 inh = blocks AF4 peptide binding to human AF9. 0.47% of 350,000 active. inhibition, % at 10 µM. P42568. AID 651704. AlphaScreen, biotin-AF4 peptide binding to FLAG-AF9;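 active = every replicate reaching a set inhibition limit, whatever the replicate mean, cut at about 25% in these data; inconclusive = mean inhibition reaches that limit but some replicates miss it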;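 note: 0% = plate neutral control median and 100% = total signal loss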
NSD2 HMT inh = inhibitors of human histone methyltransferase NSD2. O96028. NSD2 peptide methylation, AlphaScreen, 120 min. inhibition, % at 12.5 µM. 0.54% of 310,000 active. AID 743445; in the data active = inhibition above about 50%
RAD52 inh = RAD52 (human) annealing inhibition; recombinant RAD52 DNA annealing, FRET fluorescence; AID 651710; 0.46% of 360,000 active; inhibition, % at 18.7 µM; P43351;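 active = every replicate showing at least 50% inhibition; inconclusive = mean inhibition at least 50% but not in every replicate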
Ecoli rRNA inh = selective bacterial rRNA inhibition in E. coli | E. coli WT GFP vs humanized-ribosome RFP mutants, fluorescence, 24 h; hits give low values; DMSO median 0, no signal -100 | 1.6% of 350,000 active | GFP signal change (wild-type ribosome), % (no concentration beside the values);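 active = significant combined selectivity score with lowered wild-type GFP, culture density cut under 30%, mutant RFP and density less affected; inactive = any of these conditions unmet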
Casp6 inh = blocks human caspase-6 cleavage activity | P55212 | purified caspase-6, Z-VEID-R110 cleavage fluorescence | inhibition, % at 12.5 µM | 0.53% of 350,000 active | AID 686996;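 active = mean inhibition across replicates at least about 35%, with every replicate also reaching that limit, limit read from the data; inconclusive = only one of the two criteria met; inactive = neither criterion met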;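 note: 0% = median of neutral control wells and 100% = no fluorescence left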
Target sequence (P55212 24-179 limits assumed): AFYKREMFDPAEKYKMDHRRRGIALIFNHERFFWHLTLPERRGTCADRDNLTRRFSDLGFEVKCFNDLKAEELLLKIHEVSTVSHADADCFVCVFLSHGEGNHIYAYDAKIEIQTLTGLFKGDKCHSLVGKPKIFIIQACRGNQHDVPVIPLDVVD
Target sequence (P55212 194-293 limits assumed): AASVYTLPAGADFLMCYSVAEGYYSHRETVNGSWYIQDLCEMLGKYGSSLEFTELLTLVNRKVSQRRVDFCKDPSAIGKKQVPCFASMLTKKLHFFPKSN
RAD52 DNA ctr = counter-screen for RAD52 inhibitors: DNA binding compounds; shares compounds with RAD52 inh; Salmon sperm DNA/acridine orange FP displacement; AC50, µM; 8% of 1,000 active; AID 652128;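 active = fitted half-maximal concentration for signal loss at or below twice the highest dose tested, in every separate run, actives reach about 64 µM in these data; inconclusive = runs disagree, or flat partial signal loss, or poor fit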
* marks the source's active call; other numbers are inactive results; i = inactive; ? = inconclusive; . = no result shown.

SMILES | AF4-AF9 inh | NSD2 HMT inh | RAD52 inh | Ecoli rRNA inh | Casp6 inh | RAD52 DNA ctr
CC1(C)Cc2c(sc(NC(=S)NC(=O)c3ccccc3)c2C(=O)O)CO1 | -4 | 3 | -17 | -4 | 5 | .
COc1cc(C(=O)NC2CCN(C)CC2)ccc1Nc1ncc2c(n1)N(CCc1ccccc1)CCC(=O)N2C | 9 | . | 81* | -16 | -32 | i
O=C(C[C@H]1C=C[C@H](NC(=O)c2ccncc2)[C@@H](CO)O1)NCc1ccncn1 | -3 | . | 12 | 3 | 2 | .
COc1cc2nc(Nc3cccc(F)c3)nc(N)c2cc1OC | 17 | 1 | 61* | -25 | -15 | i
CCCCCCCCCCCCC/C=C/[C@@H](O)[C@@H](N)CO | -13 | . | 55* | . | 1 | i
CN(c1ccccc1)S(=O)(=O)c1cccc(NC(=O)CCNC(=O)c2ccccc2)c1 | 3 | 1 | -13 | -17 | -1 | .
CC(C)=N/N=C(/c1ccc([N+](=O)[O-])cc1)C12CN3CN(CN(C3)C1)C2 | 20 | 14 | 95* | 10 | -72 | i
CCNC(=O)/C(C#N)=C/c1c(N2CCCCCC2)nc2c(C)cccn2c1=O | 8 | 5 | 95* | -32 | 5 | i
Cc1ccc(-c2nc(NCCN(C)C)c3ccccc3n2)cc1 | 0 | 25 | 71* | 3 | -20 | i
COc1cc(OC)cc(-c2sc3ccc(OC)cc3c2C#CC2(N)CCCCC2)c1 | 10 | . | -55 | -52 | -5 | i
CCN(CC)Cc1cc2[nH]c3c4ccc(Cl)cc4ncc3c2cc1OC | 12 | 1 | 102* | 6 | -29 | i
O=C(C[n+]1ccc2ccccc2c1)c1ccc2ccc3ccccc3c2c1 | 15 | 4 | 90* | 10 | -3 | i
COc1ccc(-c2nc(C#N)c(N3CCCCC3)o2)cc1 | 4 | 0 | 7 | -27 | -1 | .
COc1cccc(/C=C2/Sc3ccc(C(=O)NCCN4CCCC4)cc3NC2=O)c1 | 37* | 8 | 92* | -30 | -203 | i
COc1ccc(N2CCc3c(C)nc4c(OC)cccc4c32)cc1 | 1 | . | 52* | -8 | 4 | i
O=C(Cc1ccccn1)N1CC2(C1)[C@H](c1ccccc1)[C@@H](CO)N2C(=O)c1cccnc1 | -1 | . | -242 | 5 | 0 | .
O=C(NC1CCCCC1)N1CCNCC1 | 0 | 3 | -10 | 27 | -1 | .
COc1cccc(CN(C)C[C@H]2OCc3ccccc3-c3c(n(C)c4ccccc34)C(=O)N([C@H](C)CO)C[C@H]2C)c1 | ? | . | -6 | 2 | 2 | .
CCCCSc1n[nH]c(=S)c2nc[nH]c12 | -2 | 2 | -8 | . | 1 | .
CC(=O)Nc1cc(-c2cccc(C(=O)NCCN(C)C)c2)cn2c(-c3ccc(S(C)(=O)=O)cc3)cnc12 | 0 | -1 | 92* | 13 | -27 | i
O=C(CN(C(=O)c1csnn1)c1ccc(Cl)cc1)NC1CCCC1 | -1 | -1 | 6 | . | 3 | .
C[C@H]1CN([C@@H](C)CO)C(=O)c2cc(Br)cnc2O[C@H]1CN(C)C(=O)Nc1ccccc1 | -1 | . | -6 | 3 | 1 | .
COc1ccc(Nc2nc(C)cc(C)c2C(N)=O)cc1 | . | -3 | . | . | . | .
CN(C)CCNC(=O)c1cccc(-c2cnc3c(NC=O)cc(-c4cccc(F)c4)cn23)c1 | 7 | 2 | 91* | -39 | -30 | i
CN1CCN(c2nc(-c3ccccc3O)nc3ccccc23)CC1 | 0 | 6 | 53* | -8 | 1 | i
SMILES | AF4-AF9 inh | NSD2 HMT inh | RAD52 inh | Ecoli rRNA inh | Casp6 inh | RAD52 DNA ctr
CC(=O)c1c(NCCc2ccccc2)nc(=S)n(-c2ccccc2)c1C | 3 | 44 | 58* | -12 | -2 | i
COc1ccc(-c2cc(C(=O)OCC(=O)N(C)C)c3ccccc3n2)cc1 | . | 0 | . | . | . | .
CCN1CCN(c2cc(C)c3cc(NC(=S)NCCCOC)ccc3n2)CC1 | -2 | 13 | 61* | -1 | -49 | i
C[C@@H]1CN([C@H](C)CO)C(=O)c2cc(NC(=O)Cc3ccccc3)ccc2O[C@@H](C)CCCCO[C@H]1CN(C)C | . | . | . | 8 | . | .
OC[C@@H]1CN(Cc2ccc3c(c2)OCO3)C[C@H](n2cnc3c(N4CCCC4)ncnc32)O1 | -3 | 0 | 86* | -7 | -4 | i
COc1ccc(-c2nc(CN3CCN(c4cc(C)nc(C)c4)CC3)c(C)o2)c2ccccc12 | 26* | 5 | 82* | -42 | -32 | i
CCCCCCOC(=O)C[N+](C)(C)CCOC1CC2CCC1(C)C2(C)C (centres undefined) | . | -3 | . | . | . | .
CCCN(C)C[C@H]1Oc2cc(C#CCC3CCCC3)ccc2S(=O)(=O)N([C@@H](C)CO)C[C@H]1C | 5 | . | 12 | -3 | 0 | .
CN1[C@H](C(=O)NCc2ccccn2)[C@@H](CO)[C@@H]2Cn3c(ccc(-c4ccc(F)cc4)c3=O)[C@@H]21 | -1 | . | -15 | 0 | 0 | .
C[N+]1(CC(=O)NNc2c3ccccc3nc3ccccc23)CCOCC1 | -8 | 11 | 101* | -12 | -3 | 9µM*
CCOC(=O)c1c(-c2ccccc2)oc2ccc(OCC(O)CN(C)C)cc12 (centres undefined) | 14 | 7 | 43 | -59 | -49 | i
Cc1ccc(-c2c[n+](CC(=O)Nc3nc(-c4ccc(F)cc4)cs3)c3n2CCC3)cc1 | 17 | 1 | 58* | -59 | 12 | i
O=C(Nc1ccc([N+](=O)[O-])cc1)c1ccc(S(=O)(=O)N2CCCC2)cc1 | -2 | -3 | -3 | 10 | 1 | .
C[C@@H](NC(=O)C[C@@H]1CC[C@@H](NC(=O)Cc2ccccn2)[C@H](CO)O1)c1ccccc1 | 1 | . | -5 | -4 | 3 | .
C=CCN1CCc2nc(N)sc2CC1 | 6 | . | 66* | . | . | i
COc1ccc(-c2cc3nc(NCCN4CCCC4)n(C)c(=O)c3s2)cc1OC | 9 | 3 | 84* | 4 | -73 | i
Cc1ccc(/C=N/N2CCN(c3ccccc3)CC2)cc1 | 7 | -1 | -6 | 6 | 9 | .
CC(C)N1CCc2c(sc(NC(=O)c3cc4cc([N+](=O)[O-])ccc4s3)c2C(N)=O)C1 | 13 | . | 56* | -13 | -2 | i
COc1ccc2c3c(n(C)c2c1)[C@@H](CO)N(CC1CC1)CC31CN(C(=O)c2ccc(F)cc2)C1 | 7 | . | . | -5 | . | .
CC(=O)Nc1cc(-c2ccc(N3CCN(C)CC3)cc2)cn2c(-c3cccc(C(C)=O)c3)cnc12 | 17 | 9 | 70* | 11 | -55 | i
O=C(C[n+]1ccccc1)N/N=C/c1ccco1 | 8 | -4 | 50* | 9 | -91 | i
CNC[C@H]1Oc2ccc(NC(C)=O)cc2C(=O)N(C)C[C@@H]1C | . | . | . | 1 | . | .
CC1=NN(c2ccccc2)C(=O)C1C(=S)SC1CC(=O)NC1=O (centres undefined) | -1 | -2 | -2 | . | . | .
